Pf growth 96h – P. falciparum growth inhibition at 96 hours. AID 504834. Potency, µM (doses to about 28.7 µM), actives largely listed as inhibitors. 320,000 tested, 6.9% active. P. falciparum luciferase reporter growth, 96 h
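Two parasite generations (96 h, 37 C, 5% CO2) of compound exposure in infected erythrocytes (0.05% parasitemia, 2% hematocrit). Luciferase-reporter P. falciparum; decreased luminescence indicates inhibited growth, aimed at apicoplast-acting delayed death.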
Shiga toxin inh – blocks Shiga toxin action in Vero cells; AID 2315; 290,000 tested, 9.2% active; inhibition, % at 38.7 µM; Vero cells, Shiga toxin protein synthesis inhibition reporter; in the data active means inhibition mostly above about 28%, no sharp cut-off; inactive means mostly below about 43%
Pf growth 48h – inhibits P. falciparum growth in the first generation, 48 h; P. falciparum luciferase growth in erythrocytes, 48 h; Potency, µM (titrated, usually from 28.7 µM), hits mostly inhibitors; 310,000 tested, 5.9% active; AID 504832
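Erythrocytes infected with P. falciparum carrying an integrated firefly luciferase reporter (2% hematocrit, 0.1% parasitemia final) were exposed to compounds in RPMI 1640 with 0.5% Albumax at 37 C, 5% CO2. Growth inhibition was scored as reduced luminescence.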
CHX counter – counter-screen for Shiga toxin inhibitors: cycloheximide protein synthesis inhibition | cell reporter, cycloheximide protein synthesis inhibition counterscreen | 300,000 tested, 12% active | max response, %; in the data active means max response mostly above about 13%, no sharp cut-off; inactive means mostly below about 14%; further: read at 38.3 µM for the half of the compounds with a filed dose
HCMV inh – inhibitors of human cytomegalovirus; HFF cells, HCMV-luciferase reporter, 72 h; hits give low values; activity change, negative = inhibition, % at 57.5 µM; 410,000 tested, 4.5% active; AID 1259415; in the data active means activity change below about -60%; inconclusive means no clear call, values can overlap the other calls; inactive means above about -39%
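Cell-based, HFFs, 1000 cells/well, 16 h 37C; cpds in DMSO + HCMV-luc, MOI 1 PFU/cell; 72 h 37C; OneGlo luminescence after 5 min RT; norm. to buffer vs Salinomycin 10uM.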
Each line names hits and unclear results; the compound was inactive in the other large screens. An excerpt weighted towards active compounds, which were near 20% of everything screened. Unless noted, the call rests on the fitted dose curve; in most records, active means well fitted inhibition curve with a large enough effect; inconclusive means small, poorly fitted or top-dose-only effect, or another doubt; inactive means no such curve, though single readings can be large or run the other way.

CNC(=O)/C(C#N)=C/c1c(N(Cc2ccccc2)Cc2ccccc2)nc2c(C)cccn2c1=O	Pf growth 96h 2.9µM, Pf growth 48h 13µM
O=C(O)c1cccc(NC(=S)NC(=O)c2cccc(OCc3ccccc3)c2)c1	Shiga toxin inh 38.5, CHX counter 14.4
N#CCC(=O)NN	none (no result: Shiga toxin inh, CHX counter, HCMV inh)
Cc1ccc(CNC(=O)Cn2c(SCC(=O)Nc3ccc(F)cc3)nc3ccccc32)cc1	HCMV inh -93 (no result: Pf growth 96h, Shiga toxin inh, Pf growth 48h, CHX counter)
CCOC(=O)N1CCN(S(=O)(=O)c2ccc(Br)s2)CC1	none
N#CC1=C(Nc2ccccc2)SC=C(c2ccccc2)N=C1N1CCOCC1	Pf growth 96h inconclusive (no result: Pf growth 48h)
CCCOc1ccc(-c2csc3ncn(Cc4ccc(C(=O)O)cc4)c(=O)c23)cc1	Pf growth 96h inconclusive, HCMV inh inconclusive
COc1ccc(/C=N/NC(=O)c2ccc(COc3cccc4cccnc34)cc2)cc1OC	Pf growth 96h inconclusive, HCMV inh inconclusive
CCOC(=O)Cc1csc(NC(=O)c2ccc(S(=O)(=O)N3CCCCC3)cc2)n1	Pf growth 96h 5.9µM
CCCN1C(=O)/C(=C/c2ccc(C)o2)SC1=Nc1ccc(OCC)cc1	Pf growth 48h inconclusive
COc1ccc(OC)c(C(c2nnnn2C2CCCC2)N2CCc3ccccc3C2)c1 (centres undefined)	Pf growth 48h 2.94µM
COc1ccc2nc(NCc3ccccc3)[nH]c2c1	Pf growth 48h inconclusive, CHX counter 24 (no result: Pf growth 96h)
CC(C)COc1ccc(C(=O)N/N=C/c2ccoc2)cc1	Pf growth 96h 5.9µM, Shiga toxin inh 83, CHX counter 27
Oc1cccc(Nc2cc(-c3ccccc3)ncn2)c1	none (no result: Pf growth 96h, Shiga toxin inh, Pf growth 48h, CHX counter)
CC(C)(C)N1CCC1C(N)=O (centres undefined)	Pf growth 96h inconclusive (no result: HCMV inh)
O=C(Nc1nc2cc3c(cc2s1)OCCO3)C1CCCCC1	none (no result: Shiga toxin inh, CHX counter)
CCOCCCNC(=O)c1cccc(OC2CCN(S(C)(=O)=O)CC2)c1	Shiga toxin inh 35, CHX counter 30
O=C(CSc1ccc(Br)cc1)NCC1(N2CCCCC2)CCCCC1	none (no result: Pf growth 96h, Shiga toxin inh, Pf growth 48h, CHX counter)
Cc1ccc(C(C)C)c(OCC(=O)Nc2ccc3c(c2)nc(CCNC(=O)c2ccco2)n3C)c1	none (no result: Pf growth 96h, Shiga toxin inh, Pf growth 48h, CHX counter)
COc1ccc(-c2cn3nc(C)c(C)nc3n2)cc1OC	none (no result: Shiga toxin inh, CHX counter)
COc1ccc(OC)c(CN2CCN(C(=O)[C@@H](NC(=O)c3cccc(C)c3)C(C)C)CC2)c1	Pf growth 96h inconclusive, Pf growth 48h 10.4µM (no result: Shiga toxin inh, CHX counter)
Cc1ccc2c(n1)sc1c(=O)n(-c3cccc(C(F)(F)F)c3)nnc12	none (no result: Pf growth 96h, Shiga toxin inh, Pf growth 48h, CHX counter)
O=C(NC1CCCCCCC1)c1c(O)c2ccccc2[nH]c1=O	Pf growth 96h inconclusive, Shiga toxin inh 47, Pf growth 48h inconclusive, CHX counter 16
COc1nc(NCCc2ccc(OC)c(OC)c2)nc(Nc2ccccc2)n1	Pf growth 96h inconclusive, Pf growth 48h inconclusive, CHX counter 54 (no result: Shiga toxin inh)
COc1ccc(NC(=O)c2cc([N+](=O)[O-])ccc2O)cc1	Pf growth 96h inconclusive, HCMV inh -102
O=c1c(-c2nc3ccccc3s2)cccn1Cc1ccc(Cl)c(Cl)c1	Pf growth 96h inconclusive, Pf growth 48h inconclusive, HCMV inh -63
O=C(CSc1nc2ccccc2n1Cc1ccc(Cl)cc1)N/N=C/c1ccc(C(=O)O)cc1	Pf growth 96h inconclusive, Pf growth 48h inconclusive, HCMV inh inconclusive
Cc1nn(C)c(Oc2ccc(Cl)cc2)c1C(=O)Nc1ccc(F)cc1F	Pf growth 96h inconclusive, HCMV inh -60.4
Cc1ccc2nc(NCc3ccccc3)c(C#N)cc2c1	none
Cc1ccc(OCC(=O)Nc2cccc(-c3nc4ccccc4o3)c2C)cc1C	HCMV inh -60 (no result: Pf growth 96h, Shiga toxin inh, Pf growth 48h, CHX counter)
O=C(NCC(=O)N1CCCC1)c1ccc(Br)cc1	none
COc1ccc(/C=N\NC(=O)C2=NNC(=O)C2C)cc1 (centres undefined)	Shiga toxin inh 42, CHX counter 25
S=C1NC[C@H](Cc2ccccc2)N1CCCCC1CCCCC1	Pf growth 96h inconclusive, Shiga toxin inh 42, Pf growth 48h inconclusive, CHX counter 11
Cc1ccccc1NC(=O)Nc1ccc(C(F)(F)F)cc1	Shiga toxin inh 56.1, CHX counter 23.2
CCN(CC)S(=O)(=O)c1ccc(N2CCOCC2)c(NC(=O)COc2ccccc2)c1	Pf growth 96h inconclusive, Pf growth 48h 9.3µM
